Assay results published in ChEMBL document CHEMBL3988442, “University of Dundee, Small-Polar-MMV Screening Library” (2021).
Out of some 69,000 compounds screened, about 1,000 (1.4%) showed an effect of 50% or more. Shown is part of a subset that was picked to be rich in strong results.

System: Leishmania donovani
Assay: Leishmania intramacrophage assay
Type: functional, organism-based
Parameters: scale not given: in the data most compounds retested in dose-response had high values

O=C(c1ccncc1)N1CCCn2c(CN3CCCCC3)nnc2C1
Percent Effect (30 µM, 30.03 µM): -1.304%

CN1CC(c2cc(O)nc(NCc3ccccc3Cl)n2)CC1=O (stereo not drawn)
Percent Effect (30.3 µM, […]): 7.659%

Cc1nc(C2(O)CCCNCC2)sc1CCOc1ccccc1F.Cl (stereo not drawn)
Percent Effect (30.3 µM, […]): 57.78%

Cc1nc(C2(O)CCCNCC2)sc1CCOc1ccccc1Cl.Cl (stereo not drawn)
Percent Effect (30.3 µM, […]): 22.61%

CCN1CCCC(O)(c2nc(C)c(CCOc3ccccc3Cl)s2)CC1 (stereo not drawn)
Percent Effect (30.3 µM, […]): 29.58%

CCN1CCCC(O)(c2nc(C)c(CCOc3ccccc3F)s2)CC1 (stereo not drawn)
Percent Effect (30.3 µM, […]): 7.204%

Cc1ncc(C(=O)NCCOc2ccccc2F)c(C)n1
Percent Effect (30.3 µM, […]): 48.08%

CC/N=c1/c(NC(=O)C2CC2)c(O)oc2ccccc12
Percent Effect (30.3 µM, […]): -64.73%

CNC(=O)C(C)(C)CNC(=O)Nc1ccc(C)cn1
Percent Effect (30.3 µM, […]): -4.041%

CN1CCC(N2CCC(C(=O)N(C)C)CC2)CC1.O=C(O)C(F)(F)F.O=C(O)C(F)(F)F
Percent Effect (30.3 µM, […]): 15.52%

Cc1cc(C(=O)NCc2ccnc(N3CCN(C)CC3)c2)no1
Percent Effect (30 µM): 35.55%

COc1cc(-c2nccn2C(C)CCn2cccn2)cc2c1OCO2 (stereo not drawn)
Percent Effect (30.3 µM, […]): 30.8%

COCCCn1ccnc1-c1cnc(OC)nc1
Percent Effect (30 µM, 30.03 µM): 27.45%

COc1ncc(-c2nccn2C(C)CCn2cccn2)cn1 (stereo not drawn)
Percent Effect (30.3 µM, […]): 51.46%

CCOCCNC(=O)c1cccnc1Sc1cc(OC)ccc1OC
Percent Effect (30.3 µM, […]): 14.43%

CC(NCC1CCN(CCO)CC1)c1cccc(Cl)c1 (stereo not drawn)
Percent Effect (30.3 µM, […]): 73.65%

Cc1ccc(CNC(=O)CNCC2CCN(CCO)CC2)s1
Percent Effect (30.3 µM, […]): 12.94%

COC1CCN(CCNC(=O)NC(C)c2cccc(Cl)c2)CC1 (stereo not drawn)
Percent Effect (30.3 µM, […]): 6.711%

CC(NCC1CCN(CCO)CC1)c1ccc(F)c(Cl)c1 (stereo not drawn)
Percent Effect (30.3 µM, […]): 55.27%

CC(NCC1CCN(CCO)CC1)c1cccnc1 (stereo not drawn)
Percent Effect (30.3 µM, […]): 10.64%

COc1ccc(CNCC2CCN(CCO)CC2)cc1F
Percent Effect (30.3 µM, […]): 13.13%

OCCN1CCN(CC(O)c2ccc(C(F)(F)F)cc2)CC1 (stereo not drawn)
Percent Effect (30.3 µM, […]): 28.06%

CN(CC1CCN(CCO)CC1)CC(O)c1ccc(F)c(F)c1 (stereo not drawn)
Percent Effect (30.3 µM, […]): 32.26%

CC(NCC1CCN(CCO)CC1)c1ccc(Cl)cc1 (stereo not drawn)
Percent Effect (30.3 µM, […]): 77.33%

CC(NCC1CCN(CCO)CC1)c1ccc(OC(F)(F)F)cc1 (stereo not drawn)
Percent Effect (30.3 µM, […]): 36.61%

CC(NCC1CCN(CCO)CC1)c1ccc(C(F)(F)F)cc1 (stereo not drawn)
Percent Effect (30.3 µM, […]): 77.37%

CC(NC1CCN(CCS(C)(=O)=O)CC1)c1ccc(Cl)cc1 (stereo not drawn)
Percent Effect (30 µM, 30.03 µM): 14.89%

O=C(O)C(F)(F)F.O=S(=O)(C1CC1)N1CCOCC2(CCN(c3ccccn3)C2)C1 (stereo not drawn)
Percent Effect (30 µM, 30.03 µM): -13.08%

CC(C)N(C)Cc1nnn2c1CN(Cc1cccnc1)CCC2.O=C(O)C(F)(F)F.O=C(O)C(F)(F)F.O=C(O)C(F)(F)F
Percent Effect (30.3 µM, […]): -19.03%

FC(F)(F)c1cc(C2CCNCC2)nc(-c2ccsc2)n1
Percent Effect (30.3 µM, […]): 3.687%

CN(Cc1ccccc1)S(=O)(=O)N1C[C@H](C2CC2)[C@@H](N)C1
Percent Effect (30.3 µM, […]): 11.31%

Cc1nc(CN(C)C2CCN(CCc3ccc4c(c3)CCO4)C2)no1 (stereo not drawn)
Percent Effect (30 µM): 14.02%

COc1ccc(CCN2CCCC(Cn3nc(C)nc3C)C2)cc1 (stereo not drawn)
Percent Effect (30 µM, 30.03 µM): 18.76%

CCc1nc(CN(C)C2CCN(CCc3ccncc3)C2)no1 (stereo not drawn)
Percent Effect (30.3 µM, […]): 23.01%

Cc1noc(CN(C)CC2CCN(CCO)CC2)n1
Percent Effect (30.3 µM, […]): 19.09%

Cc1nc(CN(C)C2CCN(CCc3cnn(C)c3)C2)no1 (stereo not drawn)
Percent Effect (30 µM): 5.885%

Cc1nc(C)n(CC2CCCN(CCc3ccccc3)C2)n1 (stereo not drawn)
Percent Effect (30 µM): 25.36%

O=C(CCOc1ccccc1)NS(=O)(=O)Cc1ccccc1
Percent Effect (30.3 µM, […]): 8.588%

CCO[C@H]1CC[C@H]2[C@H]1OCCN2C(=O)CC1=CCCCC1
Percent Effect (30.3 µM, […]): 2.273%

Cn1cnc(S(=O)(=O)N2CCCC2)c1Cl
Percent Effect (30 µM, 30.03 µM): 14.79%

O=C(NCCc1cccc(F)c1)c1nc2c(s1)CCCN2C(=O)C1CC1
Percent Effect (30.3 µM, […]): 44.4%

CCN(Cc1ccoc1)C(C(N)=O)c1cccc(Br)c1 (stereo not drawn)
Percent Effect (30.3 µM, […]): 23.25%

CN(c1ncc(S(N)(=O)=O)s1)C1CCc2ccccc2C1 (stereo not drawn)
Percent Effect (30.3 µM, […]): 53.12%

CN(c1ncc(S(N)(=O)=O)s1)C1CCC1
Percent Effect (30.3 µM, […]): 27.02%

CN(c1ncc(S(N)(=O)=O)s1)C1CCc2ccccc21 (stereo not drawn)
Percent Effect (30.3 µM, […]): 21.68%

O=C(NC1CCC1)C1=NOC2(CCN(Cc3ccccc3)C2)C1 (stereo not drawn)
Percent Effect (30.3 µM, […]): 18.41%

CCCC(=O)N1CCOC2(COCCN(CC(=O)NC)C2)C1.O=C(O)C(F)(F)F (stereo not drawn)
Percent Effect (30.3 µM, […]): -9.456%

CNC(=O)CN1CCOCC2(C1)CN(C(=O)C(C)C)CCO2.O=C(O)C(F)(F)F (stereo not drawn)
Percent Effect (30.3 µM, […]): -36.06%

CNC(=O)CN1CCOCC2(C1)CN(C(=O)CC(C)C)CCO2.O=C(O)C(F)(F)F (stereo not drawn)
Percent Effect (30.3 µM, […]): 52.6%

NCCc1n[nH]c(=O)n1-c1cccc2ccccc12
Percent Effect (30.3 µM, […]): -1.188%

COc1ccc2nnc(CCCC(=O)NCc3ccccc3F)n2n1
Percent Effect (30.3 µM, […]): 59.63%

COc1ccc2nnc(CCCC(=O)NCc3ccccc3)n2n1
Percent Effect (30.3 µM, […]): -8.358%

COc1ccc2nnc(CCCC(=O)NCc3ccccc3OC)n2n1
Percent Effect (30.3 µM, […]): -10.21%

Cn1nccc1CNC(=O)CCn1nc(C(F)(F)F)cc1C1CC1
Percent Effect (30.3 µM, […]): -48.51%

CCc1c(C)nc(-n2nc(C3CC3)cc2NC(C)=O)[nH]c1=O
Percent Effect (30.3 µM, […]): 18.69%

Cc1nc(-n2nc(C3CC3)cc2NC(=O)C(C)C)[nH]c(=O)c1C
Percent Effect (30.3 µM, […]): 15.32%

CC(C)c1cc(=O)[nH]c(C(C)(C)N)n1.Cl
Percent Effect (30.3 µM, […]): -1.615%

CC(=O)Nc1cc(C2CC2)nn1-c1nc(C)c(C)c(=O)[nH]1
Percent Effect (30.3 µM, […]): -16.88%

Cc1cc(=O)[nH]c(-n2nc(C3CC3)cc2N)n1
Percent Effect (30.3 µM, […]): 77.1%

Cc1cc(=O)[nH]c(-n2nc(-c3cccs3)cc2N)n1
Percent Effect (30.3 µM, […]): -7.901%

CCCc1cc(=O)[nH]c(-n2nc(-c3cccs3)cc2N)n1
Percent Effect (30.3 µM, […]): -5.205%

CCCc1cc(=O)[nH]c(-c2cccc(CN3CCCCCC3)c2)n1
Percent Effect (30.3 µM, […]): -12.61%

Cc1cc(=O)[nH]c(-n2nc(-c3ccccc3)cc2N)n1
Percent Effect (30.3 µM, […]): 15.58%

CC(NC(=O)CCc1nc(C(C)(C)C)no1)c1nnc2n1CCC2 (stereo not drawn)
Percent Effect (30.3 µM, […]): 10.79%

CNC(=O)CCS(=O)(=O)Cc1cc(Cl)c2c(c1)OCCO2
Percent Effect (30 µM): 6.265%

O=C(CN1CCC(C(=O)c2cc(F)ccc2F)CC1)NC1CC1
Percent Effect (30.3 µM, […]): 20.49%

CNC(=O)C(NC(=O)CCc1cccc(OC2CCCC2)c1)C(C)C (stereo not drawn)
Percent Effect (30.3 µM, […]): 1.65%

Cc1nsc(C(=O)NCCCc2ccccc2)n1
Percent Effect (30.3 µM, […]): 7.564%

Cc1nc(C2CCCN2C(=O)Cn2cncn2)no1 (stereo not drawn)
Percent Effect (30 µM): 21.12%

CCOC(=O)c1sc2ccsc2c1CNC(=O)COC
Percent Effect (30 µM): 13.66%

O=C(NCC(O)c1ccoc1)Nc1cccs1 (stereo not drawn)
Percent Effect (30.3 µM, […]): 10.34%

CCC(CC)(CCO)CNC(=O)c1ccon1
Percent Effect (30.3 µM, […]): 7.917%

CC(C)c1nn(C)c(N(C)C)c1CNCc1ccccc1CO.Cl
Percent Effect (30 µM): 5.046%

CC(C)c1nn(C)c(N(C)C)c1CNCc1ccccc1CN(C)C
Percent Effect (30 µM, 30.03 µM): 50.34%

COCc1ccccc1CNCc1c(C(C)C)nn(C)c1N(C)C
Percent Effect (30 µM): 21.29%

O=C1N(C2CCCCC2)CCCC12CCN(S(=O)(=O)c1cccnc1)C2 (stereo not drawn)
Percent Effect (30.3 µM, […]): 18%

CNC(=O)[C@H]1C[C@@H]2CCN(CCc3ccccc3)C[C@@H]2O1.O=C(O)C(F)(F)F
Percent Effect (30.3 µM, […]): 53.78%

O=C(NC1CCCC1)[C@@H]1C[C@@H]2CCN(Cc3ccoc3)C[C@H]2O1.O=C(O)C(F)(F)F
Percent Effect (30.3 µM, […]): 62.18%

O=C(NCC1CC1)[C@H]1C[C@@H]2CCN(CCc3ccccc3)C[C@H]2O1.O=C(O)C(F)(F)F
Percent Effect (30.3 µM, […]): -22.31%

CNC(=O)[C@H]1C[C@@H]2CN(Cc3ccccc3)C[C@H]1O2.O=C(O)C(F)(F)F
Percent Effect (30.3 µM, […]): 55.32%

COCCNC(=O)[C@H]1C[C@@H]2CCN(CCc3ccccc3)C[C@H]2O1.O=C(O)C(F)(F)F
Percent Effect (30.3 µM, […]): 57.9%

CC(C)NC(=O)[C@@H]1C[C@@H]2CCN(Cc3ccoc3)C[C@H]2O1.O=C(O)C(F)(F)F
Percent Effect (30.3 µM, […]): 11.62%

O=C(NC1CC1)[C@@H]1C[C@@H]2CCN(Cc3ccoc3)C[C@@H]2O1.O=C(O)C(F)(F)F
Percent Effect (30.3 µM, […]): 29.69%

O=C(NC1CC1)[C@H]1C[C@@H]2CCN(CCc3ccccc3)C[C@H]2O1.O=C(O)C(F)(F)F
Percent Effect (30 µM, 30.03 µM): 7.043%

O=C(NC1CCC1)[C@@H]1C[C@@H]2CCN(CCc3ccccc3)C[C@H]2O1.O=C(O)C(F)(F)F
Percent Effect (30.3 µM, […]): -19.62%

CNC(=O)[C@H]1C[C@@H]2CN(Cc3ccc(C)cc3)C[C@H]1O2.O=C(O)C(F)(F)F
Percent Effect (30.3 µM, […]): 47.12%

CNC(=O)[C@H]1C[C@@H]2CN(Cc3cccc(C)c3)C[C@H]1O2.O=C(O)C(F)(F)F
Percent Effect (30.3 µM, […]): 36.09%

COCCNC(=O)[C@H]1C[C@@H]2CCN(CCc3ccccc3)C[C@@H]2O1.O=C(O)C(F)(F)F
Percent Effect (30.3 µM, […]): 34.91%

CC(C)NC(=O)[C@@H]1C[C@@H](N)CN1C(=O)CCSCc1ccccc1
Percent Effect (30.3 µM, […]): 17.42%

CCC[C@H]1CN(CCS(C)(=O)=O)C[C@@H]1NC(=O)c1cc(CC)on1
Percent Effect (30.3 µM, […]): -7.054%

CCS(=O)(=O)NCC1OCCc2cn(CCOC)nc21 (stereo not drawn)
Percent Effect (30.3 µM, […]): 22.39%

CNc1nc(CNC(=O)Nc2cccc(COCCOC(C)C)c2)cs1
Percent Effect (30.3 µM, […]): 10.56%

Cc1cc(O)n2nc(C3CCN(C(=O)c4ccccn4)CC3)cc2n1
Percent Effect (30.3 µM, […]): -30.04%

O=C(NCCCn1cncn1)N1CCCCCC1
Percent Effect (30 µM): 20.62%

CCS(=O)(=O)NCCNC(=O)c1cc(Cl)c2c(c1)OCCCO2
Percent Effect (30 µM, 30.03 µM): 35.29%

COc1cccc2c1OCCCN(Cc1ncccc1C(=O)O)C2
Percent Effect (30.3 µM, […]): -9.577%

CN(CCCOc1ccccc1)C(=O)CN1CCc2cncnc2C1
Percent Effect (30 µM, 30.03 µM): 6.848%

N[C@@H]1CC[C@@H](NC(=O)c2ccccc2OC(F)(F)C(F)F)C1
Percent Effect (30.3 µM, […]): -30%
